# Mcl1 Bid PPI: disrupts binding of human Mcl-1 to Bid peptide | Q07820 | inhibition, % at 21.7 µM | 220,000 compounds, 0.97% hits | TR-FRET Mcl-1/Bid-Dy647 peptide binding, 1536-well;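 active means compounds that cut the binding signal by more than half at the single screening dose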;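 further: His-tagged Mcl-1 with europium anti-His antibody binding Bid BH3 peptide; 0% = Mcl-1 plus peptide wells and 100% = peptide-only wells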
# Target sequence (Q07820 whole entry, looked up): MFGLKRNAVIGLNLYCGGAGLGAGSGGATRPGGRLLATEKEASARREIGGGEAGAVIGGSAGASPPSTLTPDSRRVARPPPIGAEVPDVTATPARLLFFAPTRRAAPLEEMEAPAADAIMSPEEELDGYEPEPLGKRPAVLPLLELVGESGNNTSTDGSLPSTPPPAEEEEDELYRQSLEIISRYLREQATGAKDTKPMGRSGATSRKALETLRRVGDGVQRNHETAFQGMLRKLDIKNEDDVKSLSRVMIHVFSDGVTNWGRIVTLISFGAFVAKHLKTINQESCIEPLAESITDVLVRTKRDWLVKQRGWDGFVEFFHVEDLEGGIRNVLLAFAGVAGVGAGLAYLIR
# Mcl1 Noxa PPI: disrupts binding of human Mcl-1 to Noxa peptide; inhibition, % at 21.7 µM; AID 1022; Q07820; 220,000 compounds, 1.5% hits; TR-FRET Mcl-1/Noxa peptide binding, 2 h;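 active means compounds that cut the protein-peptide binding signal by more than 50% relative to plate controls in a single-dose test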;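 further: His-tagged Mcl-1 with rhodamine Noxa BH3 peptide and terbium anti-His antibody; 0% = Mcl-1 plus Noxa peptide wells and 100% = peptide-only wells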
# Bim-Mcl-1: disrupts Bim peptide binding to human Mcl-1. Q07820. Bead-based flow cytometry, Bim peptide-Mcl-1 binding. inhibition, % at 10 µM. 190,000 compounds, 0.1% hits. AID 1009; in the data active means inhibition above about 40%;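 further: 0% = no compound tracer wells and 100% = peptide blocker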
# BCLXL inh: Bcl-xL (human) inhibition | Q07817 | GST-Bcl-xL / FITC-Bim BH3 peptide fluorescence polarization | inhibition, % at 10.9 µM | 320,000 compounds, 0.7% hits;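 active means inhibition above the mean of all tested compounds plus 3 SD, cutoff set per campaign, cut at about 30% in these data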;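 further: 0% = DMSO wells and 100% = unlabeled Bim-BH3 peptide competitor; inhibitors lower millipolarization by displacing the labeled peptide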
# Target sequence (Q07817 whole entry, looked up): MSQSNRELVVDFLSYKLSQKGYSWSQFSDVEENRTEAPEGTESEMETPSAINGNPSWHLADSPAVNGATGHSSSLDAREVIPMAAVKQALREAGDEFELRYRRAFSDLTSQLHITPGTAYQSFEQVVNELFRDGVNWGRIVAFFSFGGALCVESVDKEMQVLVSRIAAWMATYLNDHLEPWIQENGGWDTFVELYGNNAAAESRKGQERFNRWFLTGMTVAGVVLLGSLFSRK
# MCL1 BIM primary: MCL1-BIM-BH3 interaction inhibition (human). Q07820. GST-MCL1 / FITC-Bim-BH3 fluorescence polarization. inhibition, % at 10.9 µM. 320,000 compounds, 0.68% hits. AID 2057;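 active means inhibition above the mean inhibition of all tested compounds plus 3 SD, set per campaign, cut at about 40% in these data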;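 further: 0% = DMSO wells and 100% = unlabeled Bim-BH3 peptide control; higher means more loss of mP so more displacement of Bim peptide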
# GLD-1 RNA inh: GLD-1-TGE RNA interaction inhibition (C. elegans); purified GLD-1 + fluorescein TGE RNA, fluorescence polarization; 320,000 compounds, 0.44% hits; Q17339; inhibition, % at 5.96 µM; AID 2280;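 active means percent inhibition above a per-plate cutoff, the plate mean of test compounds plus 3 SD, cut at about 30% in these data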;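 further: 0% = DMSO wells with GLD-1 and probe and 100% = wells lacking GLD-1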
# * marks the source's active call; other numbers are inactive results; . = no result shown. Most compounds without a hit are left out; they make up all but 2.3% or so of the library.
SMILES,Mcl1 Bid PPI,Mcl1 Noxa PPI,Bim-Mcl-1,BCLXL inh,MCL1 BIM primary,GLD-1 RNA inh
O=C(CSc1nc(Cc2ccccc2)nc2ccccc12)Nc1ccc2c(c1)OCCO2,58.5*,0.3,-2.0,4.0,4.8,26.0
O=C(O)[C@@H](c1ccccc1)N1Cc2ccccc2C1=O,98.2*,16.2,0.0,0.0,-2.5,4.1
CS(=O)(=O)N(CC(=O)N1CCCC1)c1cccc(F)c1,.,.,.,3.5,-1.2,7.5
COc1cc(OC)c2c(c1O)OC(c1ccccc1)CC2=O (centres undefined),-6.2,54.2*,-3.0,10.2,32.3,12.1
Cc1nn(CC(=O)NC(=O)NC2CCCCC2C)c(=O)c(C#N)c1C (centres undefined),.,.,.,0.1,-0.6,2.6
O=C(Cc1csc(Nc2nc(=S)[nH]c3ccccc23)n1)NCc1ccc(Cl)cc1,55.8*,3.8,2.0,7.6,13.4,-3.5
CCCCN(C)C1=CC2=CC(=C(C#N)C#N)CCC2CC1 (centres undefined),-30.5,1.6,.,38.6*,18.0,14.8
CC(C)Cn1c(N)c(C(=O)CSc2n[nH]c(N)n2)c(=O)n(C)c1=O,.,.,.,4.8,6.7,6.5
CCCCn1c(SCC(=O)NCCOC)nc2ccc(N3CCOCC3)cc2c1=O,-34.4,88.8*,-3.0,11.9,16.1,0.6
CC1CCc2sc(C(=O)Nc3ccc(C(N)=O)cc3)cc2C1 (centres undefined),-21.9,21.6,.,-8.4,-0.9,-3.9
COCCN=c1scc(-c2ccco2)n1/N=C/c1ccc(O)c(O)c1O,3.5,102.6*,7.0,-14.9,10.7,-14.8
COC(=O)c1ccc(N/N=C/c2cc([N+](=O)[O-])cc(OC)c2O)cc1,11.9,61.4*,-2.0,35.7*,5.0,-0.6
Oc1ccccc1/C=N/c1c(-c2ccco2)nc2ccccn12,-17.1,34.6,-6.0,23.9,23.2,14.5
COC(=O)CCC(=O)OC1(C)C(=O)C2=CN(CCCCO)C(c3ccc(OC)cc3)=CC2=C(Br)C1=O (centres undefined),.,.,.,31.7*,40.2*,26.0
COc1ccc(OC)c(NC(=O)CCNC(=O)c2ccco2)c1,.,.,.,-5.0,-5.4,1.1
Cc1ccc(-c2ccccc2NC(=O)CCl)o1,-50.6,16.2,-2.0,7.9,1.8,2.1
CCOC(=O)c1c(S(=O)(=O)N2CCCC(C(=O)Nc3cccc(C)n3)C2)c(C)n(C)c1C (centres undefined),.,.,.,2.8,-0.8,0.5
Cn1ncc(Cl)c1C(=O)Nc1cccc(Cl)c1,3.9,52.1*,-1.0,15.3,20.7,3.2
O=C(CNCCc1ccc(Cl)cc1)Nc1ccc(C(=O)N2CCCCC2)cc1,.,.,.,-2.2,4.8,-1.8
O=C1c2ccccc2-c2onc3c(Oc4ccccc4)cc(O)c1c23,-22.6,59.2*,28.0,.,.,.
CC(=O)SC(C[N+](=O)[O-])c1cn(C(C)=O)c2ccccc12 (centres undefined),15.1,59.2*,-6.0,7.4,15.7,2.4
CCCCc1ncc(CN2CCC(n3nccc3NC(=O)C(OC)c3ccccc3)CC2)[nH]1 (centres undefined),.,.,.,8.6,10.0,4.7
COc1cnc(-c2ccccn2)nc1N(C)c1ccccc1,.,.,.,-1.5,-0.6,3.8
Nc1c(S(=O)(=O)c2ccccc2)c2nc3ccccc3nc2n1Cc1ccco1,-6.3,39.5,0.0,23.2,10.7,46.6*
CCc1ccc(-c2cc(C)no2)cc1S(=O)(=O)N1CCN(c2ccccc2)CC1,.,.,.,7.0,-2.0,-3.4
SMILES,Mcl1 Bid PPI,Mcl1 Noxa PPI,Bim-Mcl-1,BCLXL inh,MCL1 BIM primary,GLD-1 RNA inh
CC(C)c1ccc(NC2CCCN(C(=O)c3ccc(N4CCOCC4)cc3)C2)cc1 (centres undefined),.,.,.,3.0,10.9,6.6
COc1cc(C2C3=C(Nc4nc(N)[nH]c(=O)c42)c2ccccc2C3=O)ccc1O (centres undefined),-104.1,90.1*,.,23.1,15.6,4.3
COc1ccc(C2Nc3ccccc3C(=O)N2O)cc1OC (centres undefined),92.6*,-0.6,-3.0,6.1,6.1,8.5
CC1N(C)c2cccc3cccc(c23)N1C,-11.3,62.7*,11.0,10.2,7.3,-65.8
COc1cc(/C=N/NC(=O)C2C3CCCCC32C)cc(Br)c1O (centres undefined),-13.1,50.9*,-6.0,4.8,1.8,-6.1
Cc1ccc(-c2nc(N3CCOCC3)sc2C(=O)N2CCCCC2)cc1,98.0*,12.8,-3.0,7.0,5.3,1.8
COc1ccccc1C1CC(c2ccccc2)Nc2ncnn21 (centres undefined),97.3*,14.1,-4.0,4.8,2.1,-4.1
COc1ccc(NC(=O)c2cc(-c3ccc(C)o3)nc3ccccc23)cc1OC,25.8,64.2*,4.0,11.7,22.1,-5.5
COc1ccc(Cl)c(N2CCN(CCCNC(=O)Nc3ccc(C)cc3)CC2)c1,4.5,75.0*,0.0,5.8,5.8,0.6
Cc1ccc2c(c1)c1c3n2CCN(C(=O)CN2CCN(C)CC2)C3CCC1 (centres undefined),-39.1,8.1,1.0,1.7,-5.6,3.8
CN(C)c1ccc(NC(=O)CSc2nnc(-c3ccco3)c(-c3ccco3)n2)cc1,.,.,.,25.2,31.7,5.5
Cc1ccc(C2(C)NC(=O)N(CC(=O)N3c4ccccc4NC(=O)CC3C)C2=O)cc1 (centres undefined),.,.,.,7.0,10.3,8.3
COCCn1c(C)cc(C(=O)COC(=O)/C=C/c2c(C)nn(C3CCS(=O)(=O)C3)c2Cl)c1C (centres undefined),.,.,.,3.4,0.9,5.0
N#C/C(=C\c1sc(N2CCOCC2)nc1-c1ccccc1)C(=O)Nc1cccc2ccccc12,57.1*,20.7,0.0,.,.,.
O=C(O)C(c1ccccc1)N1C(=O)c2ccccc2C1=O (centres undefined),.,.,.,8.0,-4.5,9.2
CNC(=S)N1N=C(c2ccc(Br)cc2)CC1c1ccc(Br)cc1 (centres undefined),-29.3,-3.4,0.0,4.6,0.9,4.2
O=C(NCCC1CCCCN1S(=O)(=O)c1ccccc1)C(=O)NC1CC1 (centres undefined),.,.,.,0.2,-4.3,5.3
O=C1CCCN1CCCNCC(=O)N1c2ccccc2Sc2ccccc21,51.4*,40.6,3.0,-0.1,-2.6,-3.0
Cc1ccccc1CS(=O)(=O)CC(O)CN1CCCC1=O (centres undefined),.,.,.,1.8,0.4,3.5
COc1cccc(NC(=O)N2CCC(NC(=O)c3ccco3)CC2)c1,.,.,.,2.8,7.4,-1.3
COC(=O)CCCC[C@@H]1SC[C@@H](NC(=O)OC)[C@@H]1NC(=O)OC,-24.2,-5.5,-2.0,2.9,-3.4,8.0
COc1cc(/C=C/c2nnc3c4ccccc4ncn23)cc(OC)c1OC,2.2,52.3*,-5.0,3.1,-3.8,6.1
Cc1cc(C)cc(N(CC(=O)NC2CCC(C)CC2)S(=O)(=O)c2c(C)noc2C)c1 (centres undefined),88.5*,13.3,-6.0,-1.6,5.6,4.7
COc1ccc(OC)c(NC(=O)COC(=O)[C@H](Cc2ccccc2)NC(=O)c2ccco2)c1,.,.,.,.,.,4.9
COc1ccc2c(c1)cc(C(=O)N[C@@H](Cc1ccccc1)C(=O)N[C@@H](C)C(=O)O)n2C,.,.,.,0.7,2.6,1.1
COc1ccccc1NC(=O)Cn1nnc(-c2ccccc2NC(=O)c2cccs2)n1,-43.8,10.1,-4.0,2.8,7.7,3.2
O=C1Nc2ccccc2/C1=C\C(=O)c1ccccc1,.,.,.,3.1,-2.3,-2.3
